Most compounds without a hit are left out; they make up all but 7.3% or so of the library.
FLuc modulator: qHTS profiling assay for firefly luciferase inhibitor/activator using purifed enzyme and Km concentrations of substrates (counterscreen for miR-21 project) | Luciferin 4-monooxygenase (Photinus pyralis), P08659 | AID 588342, 2011 | Potency, µM (doses to about 57.5 µM), usual class: inhibitors | 360,000 tested, 6.9% active | purified FLuc, Km substrates, luminescence inhibition; further: nearly all actives have a fitted effect of over 55% in size
Target sequence (P08659 whole entry, looked up): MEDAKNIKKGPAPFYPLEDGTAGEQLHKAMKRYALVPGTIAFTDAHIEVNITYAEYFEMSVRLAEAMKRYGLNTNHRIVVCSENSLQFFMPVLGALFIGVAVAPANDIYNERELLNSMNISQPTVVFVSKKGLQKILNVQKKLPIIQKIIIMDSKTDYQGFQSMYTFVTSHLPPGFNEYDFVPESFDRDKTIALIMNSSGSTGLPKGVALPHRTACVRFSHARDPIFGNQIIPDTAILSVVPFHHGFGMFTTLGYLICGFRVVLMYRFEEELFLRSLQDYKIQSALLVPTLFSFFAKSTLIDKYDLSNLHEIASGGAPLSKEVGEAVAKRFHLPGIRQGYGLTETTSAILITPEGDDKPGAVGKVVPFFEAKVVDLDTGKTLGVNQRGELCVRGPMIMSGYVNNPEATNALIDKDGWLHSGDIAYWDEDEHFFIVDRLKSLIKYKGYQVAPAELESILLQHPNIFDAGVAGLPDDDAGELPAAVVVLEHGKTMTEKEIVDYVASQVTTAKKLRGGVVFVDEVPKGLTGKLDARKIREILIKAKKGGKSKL
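Biochemical qHTS of compounds, final roughly 60 µM downward over six points, against 10 nM purified firefly luciferase using Km concentrations of substrates (10 uM D-luciferin, 10 uM ATP) in Tris acetate pH 7.5 buffer; luminescence output.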
SMN2 splice enh: qHTS Assay for Enhancers of SMN2 Splice Variant Expression. 210,000 tested, 2.8% active. Potency, µM (series often up to 46.1 µM), actives largely listed as activators. HEK293 SMN2-luciferase splicing reporter, luminescence, 30-36 h; further: nearly all actives have a fitted effect of over 55% in size
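HEK293 cells carry an SMN2 […]–luciferase reporter in which exon 7 inclusion puts luciferase in frame. Cells were plated 10-12 h before compound addition, then incubated 30-36 h at 37C. ONE-Glo luminescence was read; sodium butyrate at 4.5 mM final served as control.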
Rab9 promoter act: qHTS Assay for Rab9 Promoter Activators. Huh7 Rab9 promoter-luciferase reporter, luminescence, 24 h. 320,000 tested, 2.8% active. AID 485297, 2010. Potency, µM (top dose mostly 9.22 µM), usual class: activators; further: nearly all actives have a fitted effect of over 60% in size
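Measured in stably transfected Huh7 cells bearing a Rab9 promoter–luciferase construct: 24 h compound treatment at 37 °C, followed by luminescence detection.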
NPC1 promoter act: qHTS Assay for NPC1 Promoter Activators; Potency, µM (top dose mostly 9.22 µM), hits mostly activators; AID 485313, 2010; 320,000 tested, 2.4% active; Huh7 NPC1 promoter luciferase reporter, 24 h; further: nearly all actives have a fitted effect of over 60% in size
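Compounds in DMSO were transferred onto Huh7 NPC1-luciferase reporter cells pre-incubated 2 h; after 24 h at 37 °C, Amplite reagent was dispensed and luminescence recorded 10 min later.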
ELG1 genotox: qHTS screen for small molecules that induce genotoxicity in human embryonic kidney (HEK293T) cells expressing luciferase-tagged ELG1; HEK293T ELG1-luciferase reporter, luminescence, 16 h; Potency, µM (doses to about 46 µM), actives largely listed as activators; 330,000 tested, 1.3% active; further: nearly all actives have a fitted effect of over 60% in size
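Quantitative HTS format in 1536-well plates. HEK293T ELG1-luciferase reporter cells receive test compound and are incubated 16 hr at 37 °C, 5% CO2; ONE-Glo added, 30 min room temperature, then luminescence read.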
Luc counter: Counterscreen for Luciferase (Kinase-Glo TM) Inhibition. 200,000 tested, 0.28% active. Kinase-Glo luciferase, ATP luminescence, 8 min. Potency, µM (doses to about 38.3 µM), hits mostly inhibitors. AID 1379, 2008; further: nearly all actives have a fitted effect of over 60% in size
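Luminescence was the read-out, taken after 8-minute incubation at ambient temperature. Luciferase turned over luciferin with 10 uM ATP in imidazole pH 7.2 buffer containing KCl, MgCl2, Tween 20 and BSA.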
Hits are given with their value; - = inactive; ? = inconclusive; . = not tested or not shown; [ ] = dose if it differs, or a comment. The call rests on the fitted dose curve; in most records, active means well fitted curve in the direction sought with a large enough effect; inconclusive means small, poorly fitted or top-dose-only effect, or another doubt; inactive means no such curve, though single readings can be large; an effect the other way counts as inactive or inconclusive.

SMILES	FLuc modulator	SMN2 splice enh	Rab9 promoter act	NPC1 promoter act	ELG1 genotox	Luc counter
COc1ccc(CCNC(=O)C(=O)NCC(c2cccs2)S(=O)(=O)c2cccs2)cc1 (configuration not stated)	-	.	.	.	.	.
N#Cc1nc(Nc2cccc(Cl)c2)c2ncn(C3CCCC3)c2n1	1.3µM	.	-	3.5µM	?	.
CC(C)(C)c1ccc(OCC(=O)Nc2ccc(-c3nc4cccnc4o3)cc2)cc1	-	-	.	.	.	-
COc1c(C(=O)NNC(=O)c2ccccc2)csc1Br	11µM	.	2.8µM	?	?	.
Cc1cccc(NC(=O)CSc2nc3ccccc3c3nc(CCn4cncc4C)nn23)c1	-	.	.	.	.	.
Fc1ccc(NCc2cn3ccccc3n2)cc1	15µM	?	4µM	3.2µM	-	11µM
COc1ccc2c(CNCCc3ccccc3OC)c(C(=O)O)n(Cc3ccc(F)cc3Cl)c2c1	-	.	.	.	.	.
COc1ccc(C)cc1S(=O)(=O)Nc1cccc(-c2ccc(N3CCCCCC3)nn2)c1	9.53µM	.	-	-	-	.
CCOC(=O)c1ccccc1-c1cn2cc(Cl)ccc2n1	15µM	-	-	-	-	-
Cc1ccc(OC(=O)c2cccc(S(=O)(=O)N3CCCC3)c2)c(-n2nc3ccccc3n2)c1	?	11.2µM	3.98µM	3.55µM	?	-
O=C(Nc1ccc(O)cc1)c1ccc(C(=O)c2ccccc2)o1	7.6µM	-	-	?	-	-
CN(C)C=Nc1ccc2nc3c(cc2c1)[nH]c1ccccc13	1.3µM	.	1.4µM	1.3µM	?	.
COc1ccc(OCC(=O)Nc2cccc(-c3nc4ccccc4[nH]3)c2)cc1	9.5µM	?	-	?	-	-
Nc1ccccc1C(=O)NCc1ccc(F)cc1	-	-	-	-	-	-
Cc1ccc(NC(=O)c2nc(S(C)(=O)=O)ncc2N(Cc2ccc(C(C)(C)C)cc2)Cc2ccco2)cc1C	-	.	.	.	.	.
Cc1cccc(N=Nc2c(N)n[nH]c2N)c1	?	.	-	-	-	.
Cc1ccc2nc(-c3ccccc3C)oc(=O)c2c1	6µM	.	-	-	-	.
COC(=O)c1ccc(NC(=S)NC(=O)C2CCC2)cc1	?	.	-	-	-	.
c1ccc2c(c1)CCc1c-2nc2ccccc2c1N1CCOCC1	-	.	-	-	-	.
COc1ccc(C(=O)N/N=C/c2ccc(OC)c(COc3ccccc3)c2)cc1	-	.	-	-	-	.
Nc1ccccc1S[C@@H](C[N+](=O)[O-])c1ccc2c(c1)OCO2	.	-[9.22 µM]	.	.	.	-[7.66 µM]
CCOc1ccc(N/C=C/C(=O)c2ccc(OC)cc2)cc1	1.2µM	.	?	?	-	.
COC(=O)CCn1cnc2onc(-c3cc(F)cc(F)c3)c2c1=O	-	-	.	.	.	.
CN(C)S(=O)(=O)c1ccc2c(c1)/C(=C/c1cc3c([nH]1)CCCC3)C(=O)N2	-	11.2µM	?	?	?	-
CCc1ccc(Nc2nnc(SCC(=O)N(C)CC(=O)Nc3ccccc3CC)s2)cc1	6.75µM	-	-	-	-	-
SMILES	FLuc modulator	SMN2 splice enh	Rab9 promoter act	NPC1 promoter act	ELG1 genotox	Luc counter
CC(C)(C)c1ccc(C(=O)c2cn[nH]c2-c2ccccc2O)cc1	10.7µM	.	?	?	-	.
CS(=O)(=O)n1nc(-c2ccco2)nc1NCc1ccccc1Cl	-	-	.	.	.	.
CC(=O)Nc1ccc(OC(=O)c2cccs2)cc1	?	-	-	-	-	-
Clc1ccc2c(NC3CCC(N4CCCCC4)CC3)ccnc2c1 (configuration not stated)	.	-[9.22 µM]	.	.	.	-[7.66 µM]
Cc1nn(C(C)C(=O)NC2CCCCC2)c(=O)c2c1sc1ccccc12 (configuration not stated)	9.53µM	.	.	.	.	.
COC(=O)c1ccc(COc2ccc(C)c(C)c2)o1	?	.	1.58µM	1.41µM	?	.
O=C(CCn1cccn1)Nc1ccc(Br)cc1F	-	.	.	.	.	.
COc1cccc(CNC(=O)CCCn2ncn3c(cc4occc43)c2=O)c1OC	-	-	.	.	.	.
CC(C)(C)CC(=O)Nc1nnc(CCc2ccccc2)s1	?	.	3.2µM	3.2µM	?	.
COc1ccc(/C=N/NC(=O)c2ccccc2OCc2ccccc2)c(OC)c1	17µM	-	-	-	-	-
CNc1ncnc2c1ncn2[C@@H]1O[C@H](CO)[C@@H](O)[C@H]1O	-	-	-	-	16µM	.
Cc1c(C(=O)Oc2cc(N)n(S(C)(=O)=O)n2)cccc1[N+](=O)[O-]	21.3µM	-	-	-	-	-
Cc1ccc(NCCC(=O)c2cccs2)cc1Cl	?	-	-	-	21µM	-
CCOC(=O)c1c(C)[nH]c(C(=O)O)c1C	-	-	-	-	-	-
N/C(=N\OC(=O)c1cccc2ccccc12)c1ccc(Br)cc1	?	?	-	-	-	-
CC(C)c1ccc(NC(=O)c2ccc(Br)o2)cc1	2.1µM	2.5µM	0.63µM	0.89µM	?	-
Cc1[nH]n(-c2ccccc2)c(=O)c1-c1ccc(Cl)cc1	?	-	-	-	-	-
N#C/C(=C/c1ccc(N2CCOCC2)o1)c1ccc(Br)cc1	8.5µM	?	?	?	-	-
Cc1cccc(NC(=O)Cn2c(/C=C/c3ccccc3)nc3ccccc32)c1	3µM	.	-	-	23µM	.
CCOc1ccc(C(c2c(O)cc(C)n(Cc3ccco3)c2=O)N2CCCCC2)cc1 (configuration not stated)	-	.	.	.	.	.
CN(C)CN1C(=O)S/C(=C2/C(=O)N(CN(C)C)c3ccccc32)C1=O	.	-[9.22 µM]	.	.	.	-[7.66 µM]
C#CCNC(=O)/C=C/c1ccc(OC)cc1	21.3µM	14.1µM	?	-	?	-
COC(=O)C(Cc1ccc(O)cc1)NC(=O)CCc1ccco1 (configuration not stated)	-	.	-	-	-	.
Cc1cccc(NC(=O)c2sc(-n3nc(C)c(Cc4ccc5c(c4)OCO5)c3C)nc2C)c1C	-	.	.	.	.	.
Cc1ccc(OCc2cc(C(=O)NCc3ccc(OC(F)(F)F)cc3)no2)cn1	-	.	-	-	-	.
SMILES	FLuc modulator	SMN2 splice enh	Rab9 promoter act	NPC1 promoter act	ELG1 genotox	Luc counter
Cc1ccc(C(=O)CC(c2cccs2)S(=O)(=O)c2ccc(C)cc2)cc1 (configuration not stated)	1.3µM	-	?	-	?	-
CCN(CC)S(=O)(=O)c1cc(NC(=O)CNc2cccc(S(=O)(=O)N3CCOCC3)c2)ccc1C	-	.	-	-	5.2µM	.
CCCCNC(=O)Nc1ccccc1C(=O)Nc1ccc(OC)cc1	11µM	-	-	-	-	-
O=C(Cc1ccccc1[N+](=O)[O-])NCc1ccc(Cl)cc1	17µM	20µM	?	?	?	-
O=C1CC(c2ccccc2)Sc2ccccc2N1Cc1ccc(F)cc1 (configuration not stated)	-	?	.	.	.	.
Cc1ccc(-n2nc3c(=O)n(CC(=O)NCC(C)c4ccccc4)nc(C)c3c2C)cc1 (configuration not stated)	-	.	.	.	.	.
CC(C)OC(=O)n1c(=S)oc2ccccc21	-	-	-	-	-	-

Assay outcomes (PubChem BioAssay)
